# Source: PubChem BioAssay (NCI)
# The panel holds about 83,000 compounds, 20% with a hit somewhere; the sample as a whole holds those more often.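 For each line, cells grew in 96-well plates with the test compound present at a single concentration for 48 hours.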 A number with no mark means an inactive call. Activity calls are given as the source filed them. The calls were made as follows: active = growth percent below 10; inactive = the rest.
# What was measured:
# Assay in all cases: NCI-60 one-dose screen, 48 h (100 = growth as untreated, 0 = no growth, -100 = all killed)
# Conditions in all cases: 10 µM
# [1] = system: T-47D breast
# [2] = system: BT-549 breast
# [3] = system: MDA-MB-435 melanoma
# [4] = system: SW-620 colon
# [5] = system: MCF7 breast
# [6] = system: HCC-2998 colon
# [7] = system: KM12 colon
# [8] = system: HCT-116 colon
SMILES,growth [1],growth [2],growth [3],growth [4],growth [5],growth [6],growth [7],growth [8]
O=c1[nH]c(=O)n(C2C[C@@H](O)[C@@H](CO)O2)cc1F (some centres not stated),54.3%,1.4% (active),37.1%,55.9%,20.7%,-6.77% (active),33.4%,
O=C1/C(=C/c2cccs2)CCC/C1=C\c1cccs1,17.8%,110%,81.3%,,21.4%,89.1%,65.6%,
O=C(O)c1cc(C(F)(F)F)cc(C(F)(F)F)c1,104%,105%,104%,,101%,103%,105%,99.8%
CCSc1nc2c([nH]1)c(=O)n(C)c(=S)n2C,99.6%,,109%,102%,113%,106%,103%,114%
COc1ccccc1CNCCCN1C(=O)c2ccc3c4c(ccc(c24)C1=O)C(=O)N(CCCNCCNCCCN)C3=O,17.9%,69.4%,10.4%,8.12% (active),-39.1% (active),14.7%,15.4%,
CC(C)(C)CC(C)(C)c1ccc(O)c(Cc2ccc(Cl)cc2Cl)c1,-72.9% (active),,-81.1% (active),-84.9% (active),-88.9% (active),-89.1% (active),-88.5% (active),-91.8% (active)
O=C(CCc1ccccc1)N1CCN(C(=O)CCc2ccccc2)CC1,108%,105%,106%,109%,95.7%,109%,111%,
COc1cc(-c2nc3ccc(C)cc3[nH]2)ccc1OCc1nnc(-c2ccc(CC(C)C)cc2)o1,77.2%,,99.6%,106%,79.8%,115%,97.5%,97.1%
Cc1ccc(C)c2c1sc1nc3n[nH]c(N)c3c(=N)n12,94.1%,,105%,107%,103%,109%,104%,101%
c1ccc(CNc2nc(Nc3ccc(-c4nc5ccccc5[nH]4)cc3)c3cn[nH]c3n2)cc1,-30.6% (active),-24.8% (active),-6.74% (active),7.33% (active),1.71% (active),-5.53% (active),9.4% (active),
COc1cc(C2C=C(c3ccc(Cl)c(Cl)c3)N=C3SC(C)=CN32)cc(OC)c1OC (configuration not stated),51.1%,,46.6%,50.6%,24.6%,90.7%,65.1%,-25.8% (active)
CCN(CCCNC(=O)Cc1cc(=O)oc2cc(N(C)C)ccc12)CCNc1ccnc2cc(Cl)ccc12,123%,,46.7%,74.9%,66%,79.5%,92.7%,53.3%
COc1ccc(-c2nnc(COc3ccc(NC(=O)Nc4ccccc4)cc3F)o2)cc1,62.1%,,92.3%,102%,90.3%,103%,68.5%,69.8%
Cc1cc(OI)c(C(C)C)cc1-c1cc(C(C)C)c(OI)cc1C,81.6%,,112%,113%,92.6%,105%,101%,101%
CCCc1ccnc(NS(=O)(=O)c2ccc(N)cc2)n1,64%,,77.9%,99.5%,49.2%,86.9%,74.9%,66.1%
CCN1CCN(c2ccc(Nc3ncnc4c3nnn4CCc3cc(OC)cc(OC)c3)cc2)CC1,73.3%,,95.4%,102%,85.8%,109%,99.1%,77.9%
CCOC(=O)[C@@H]1[C@H](c2ccccc2)[C@H]([N+](=O)[O-])[C@H](c2cn(-c3ccccc3)nc2C)N1Cc1ccccc1,44%,,92.3%,73.1%,67.6%,94%,88%,37.5%
O=C(NCCCl)c1cc(Cl)cc(Cl)c1,93.6%,,99.9%,112%,96.2%,102%,107%,110%
CCOC(=S)Sc1ccc([N+](=O)[O-])cc1[N+](=O)[O-],83.6%,,61.7%,35.4%,65.5%,101%,22.5%,31%
CC(=O)Nc1nc(C)c(C(=O)NNC=O)s1,127%,,107%,101%,92.4%,79.4%,105%,121%
CCOC(=O)CSC(=S)SCC(=O)OCC,89.6%,,94.9%,135%,88.7%,105%,100%,99.1%
COCCNCC(O)Cn1c2ccc(Cl)cc2c2cc(Cl)ccc21 (configuration not stated),-15.8% (active),,-83.1% (active),2.98% (active),-64.8% (active),-30.1% (active),10.9%,-5.18% (active)
CC(C)=C1CCC(C)C/C1=N\N=C(N)N (configuration not stated),97.4%,,101%,103%,92.4%,109%,107%,102%
Fc1ccc(-c2cc(C(Cl)Cl)no2)cc1,110%,,97.3%,92.1%,88.7%,107%,94.4%,90.3%
